PubChem BioAssay AID2289 (National Center for Advancing Translational Sciences (NCATS), 2010)
About 3,300 (0.97%) of roughly 340,000 compounds were called active. Inconclusive results (about 9%) are left out. Calls come from the whole dose curve; as a rule, active = well fitted inhibition curve with a large enough effect; inconclusive = small, poorly fitted or top-dose-only effect, or effect the other way; inactive = flat fitted curve, though single readings scatter. Some of the results follow.

experiment: qHTS Assay for Modulators of miRNAs and/or Inhibitors of miR-21; conditions: HeLa miR-21-FLuc reporter, luciferase luminescence, 48 h; actives lower the signal; note: nearly all actives have a fitted effect of over 55% in size
Procedure, shortened: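 Compounds were titrated across several concentrations (up to approximately 40 uM) and incubated 48 hours with HeLa miR-21-FLuc reporter cells (miR-21 target sequence downstream of FLuc, endogenous miR-21). Readout was firefly luciferase luminescence after lytic detection reagent.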
Potency is the fitted concentration of half-maximal effect.

Structure (SMILES) | Potency
Cc1ccc(-c2nn(-c3ccccc3)cc2CO)o1 | 1.47 µM (active)
Nn1c(SCc2ccccc2)nc2ccccc21 | 4.14 µM (active)
CC1=C(c2ccc(C)cc2)[N+](=O)C(C)(C)N1[O-] | 3.69 µM (active)
N=c1oc2cc(O)ccc2cc1C(=O)Nc1nc2ccccc2s1 | 1.04 µM (active)
CC1=NN(C(N)=S)C(=O)C1N=Nc1ccc(C)c(Br)c1 (stereo not drawn) | 1.47 µM (active)
CCOc1ccc(NC(=O)Nc2cc(C)ccc2F)cc1 | 1.85 µM (active)
O=C(Nc1ccccc1F)c1cc2nc(C(F)F)cc(C(F)F)n2n1 | 18.5 µM (active)
COc1cc(/C=C2/C(=O)ON=C2C)ccc1OCc1cccc(F)c1 | 10.4 µM (active)
CN(C)CCCNC(=O)c1ccc(/C=N/O)nc1 | 1.85 µM (active)
Cn1nnc2cc(C(=O)Nc3ccc4ccccc4c3)ccc21 | 0.585 µM (active)
Cc1cccc(NC(=S)NNC(=O)c2ccc3c(c2)OCO3)c1 | 0.464 µM (active)
COc1ccccc1NC(=O)c1cc2ccc3cccnc3c2[nH]1 | 2.33 µM (active)
C(=N\Nc1ccccn1)/c1ccc(N2CCOCC2)cc1 | 1.85 µM (active)
O=C(NC1=NCCS1)c1ccc(C(F)(F)F)cc1 | 6.56 µM (active)
Clc1ccc(-c2cnc(Oc3ccccc3)nc2)cc1 | 2.07 µM (active)
Brc1ccc(-c2csc(NC3=NCCCCC3)n2)cc1 | 10.4 µM (active)
Cc1ccccc1Nc1nnc(SCC(=O)NC(=O)Nc2ccc3c(c2)OCCO3)s1 | 10.4 µM (active)
Cc1cccc(-c2nsc(SCC(=O)Nc3ccc4c(c3)OCO4)n2)c1 | 13.1 µM (active)
O=C(Nc1nc2ccsc2c(=O)s1)c1ccc(F)cc1 | 0.414 µM (active)
Cc1cc(C)n2nc(SCCOc3ccccc3)nc2n1 | 7.36 µM (active)
Cc1cc(C)n2nc(SCCOc3ccccc3F)nc2n1 | 11.7 µM (active)
COc1ccc(COc2ccc3ccc(=O)oc3c2)cc1 | 2.93 µM (active)

Structure (SMILES) | Potency
Cc1ccc(Nc2nc(C3CC3)cs2)cc1 | 1.65 µM (active)
O=C(CSc1ccc(-c2ccccc2)nn1)Nc1ccc2c(c1)OCCO2 | 8.26 µM (active)
COc1cccc2oc3cc(C#Cc4ccccn4)ccc3c(=O)c12 | 2.93 µM (active)
CC(=O)COc1ccc2c(c1C)O/C(=C\c1ccco1)C2=O | 3.69 µM (active)
Cc1cc(N)n2ncc(-c3cccc(Br)c3)c2n1 | 3.29 µM (active)
O=C(CCN1C(=O)c2ccccc2C1=O)Nc1ccc(-c2nc3ccccc3s2)cc1 | 0.261 µM (active)
CCOC(=O)c1cnc(SCCc2ccccc2)nc1N | 1.65 µM (active)
Cc1ccc(SCC(=O)Nc2ccc3c(c2)OCCO3)cc1 | 1.65 µM (active)
N/C(=N\O)c1ccc(N2CCN(c3ncccc3C(F)(F)F)CC2)nc1 | 4.65 µM (active)
CC(C)Oc1cccc(C(=O)NC(=S)Nc2cccnc2)c1 | 13.1 µM (active)
CCN(CC)C(=O)CCCOc1ccc(Cl)cc1Cl | 14.7 µM (active)
Cc1c(C(=O)NC2CCOC2)oc2c(F)cccc12 (stereo not drawn) | 5.85 µM (active)
Cc1nn(-c2ccc3ccccc3c2)c(=O)c2ccccc12 | 2.93 µM (active)
CC(O)CNc1ncnc2cc(-c3ccc(F)cc3)sc12 (stereo not drawn) | 4.65 µM (active)
NC(=O)c1ccsc1NC(=O)c1cc(=O)c2ccccc2o1 | 0.329 µM (active)
Nc1ccccc1C(=O)NNC1=C(C(=O)C(F)(F)F)CCC1 | 5.21 µM (active)
O=C1/C(=C/c2cccs2)CCC/C1=C\c1cccs1 | 1.65 µM (active)
O=C(O)CC/C(=N/NC(=O)c1cccs1)c1ccccc1 | 2.07 µM (active)
CC1=NN(C(N)=S)C(=O)C1N=Nc1ccc(Br)cc1 (stereo not drawn) | 1.31 µM (active)
COc1ccc(C2=NN(C(=O)CN3CCOCC3)C(c3nc4ccccc4[nH]3)C2)cc1 (stereo not drawn) | 10.4 µM (active)
COc1cc(NC(=O)c2c(OC)cccc2OC)ccc1NC(=O)c1cc2ccccc2o1 | 5.21 µM (active)
CCc1ccc2oc(-c3cc(N)cc(C)c3O)nc2c1 | 2.93 µM (active)

Structure (SMILES) | Potency
COc1ccccc1OCCCn1c(=O)sc2ccccc21 | 9.27 µM (active)
CC(C)C(=O)Nc1nc2c(s1)CC(C(C)(C)C)CC2 (stereo not drawn) | 2.07 µM (active)
COc1cc(C2Nc3ccccc3C(=O)N2c2ccc(Cl)cc2)c(Cl)cc1OCC(=O)O (stereo not drawn) | 2.33 µM (active)
c1ccc(-c2csc(Nc3ncccn3)n2)cc1 | 0.208 µM (active)
O=C(Nc1ccc2oc(-c3ccc4ccccc4c3)nc2c1)c1cccs1 | 1.04 µM (active)
Cc1ccc2nc(-c3ccc(NC(=O)CSc4nc(N)cc(=O)[nH]4)cc3)sc2c1 | 8.26 µM (active)
O=C(NCCc1c[nH]c2ccccc12)c1ccc(F)cc1F | 9.27 µM (active)
CC1=NN(C(N)=S)C(=O)C1N=Nc1cccc(Cl)c1 (stereo not drawn) | 7.36 µM (active)
CCC(C)c1ccc(OCc2ccc(C(=O)OC)o2)cc1 (stereo not drawn) | 4.65 µM (active)
COc1ccc(N/C=C/C(=O)c2ccc3c(c2)OCO3)cc1OC | 13.1 µM (active)
COc1ccc(-c2csc(N=C(N)N)n2)cc1 | 8.26 µM (active)
COc1cccc(COc2ccc3ccc(=O)oc3c2)c1 | 7.36 µM (active)
Cc1ccc2nc(N3C(=O)C(O)=C(C(=O)c4ccco4)C3c3cccs3)sc2c1 (stereo not drawn) | 5.21 µM (active)
O=C(NC12CC3CC(CC(C3)C1)C2)N1CCN(C(=O)c2ccco2)CC1 | 16.5 µM (active)
Cc1ccc(S(=O)(=O)/N=C(/NNC(=O)c2cccc(Cl)c2)c2ccccc2)cc1 | 1.85 µM (active)
CCC(=O)c1ccc(OCc2ccc(C(=O)OC)cc2)cc1 | 0.261 µM (active)
CN1CCN(c2nc(-c3cc4ccccc4o3)cs2)CC1 | 5.21 µM (active)
CCc1cc(C(=O)Nc2ccc(C)cc2Br)cs1 | 1.04 µM (active)
CCCCSc1ncc(C(=O)OCC)c(N)n1 | 1.31 µM (active)
Cc1ccc(OCC(=O)Nc2ccc(F)cc2)c([N+](=O)[O-])n1 | 7.36 µM (active)
CCOC(=O)c1cnc2c(-c3ccccc3)cnn2c1C | 0.927 µM (active)
Cc1cc(C)n2nc(SCC3COc4ccccc4O3)nc2n1 (stereo not drawn) | 16.5 µM (active)

Structure (SMILES) | Potency
COCCN1CCN(C(=O)c2cc(COc3cc(C)ccc3C)on2)CC1 | 11.7 µM (active)
O=C(NCc1cccnc1)c1cc(-c2ccccc2)on1 | 18.5 µM (active)
CC(C)c1nnc(NC(=O)COc2ccccc2[N+](=O)[O-])s1 | 9.27 µM (active)
C=C(C)C1Cc2cc3ccc(=O)oc3cc2O1 (stereo not drawn) | 16.5 µM (active)
CCOc1cc(/C=N/O)ccc1OCc1ccccc1F | 16.5 µM (active)
Cc1ccc(SCc2cc(=O)n3ccsc3n2)c(C)c1 | 9.27 µM (active)
O=C(c1cc2ccccc2oc1=O)N1CCOCC1 | 16.5 µM (active)
Cc1csc(Nc2ccc(Cl)cc2)n1 | 10.4 µM (active)
O=C(O)c1ccc(N/N=C/c2ccc(-c3cc(Cl)ccc3Cl)o2)cc1 | 6.56 µM (active)
COc1ccccc1CCCNC(=O)C1CCC(=O)N(Cc2ccccc2F)C1 (stereo not drawn) | 14.7 µM (active)
Cc1ccc(NC(=O)c2ncn(-c3ccccc3)n2)cc1Cl | 3.29 µM (active)
Cc1ccc2sc(-c3ccc(NC(=O)CCN4C(=O)c5ccccc5C4=O)cc3)nc2c1 | 0.104 µM (active)
O=C(/C=C\Nc1ccc2c(c1)OCO2)c1ccc2c(c1)OCO2 | 5.85 µM (active)
Cc1ccsc1/C=N\NC(=O)c1cc(C(C)(C)C)[nH]n1 | 4.14 µM (active)
Cc1ccc2nc(-c3ccc(NC(=O)C(C)N4C(=O)c5ccccc5C4=O)cc3)sc2c1 (stereo not drawn) | 1.17 µM (active)
Cc1ccccc1OCCCn1c(=O)sc2ccccc21 | 6.56 µM (active)
Cc1cc(SCC(=O)c2ccccc2)nc(=O)[nH]1 | 4.14 µM (active)
CCc1cccc2c(C(=O)COC(=O)c3ccccc3)c[nH]c12 | 16.5 µM (active)
O=C(Nc1ccc2c(c1)OCO2)N1CCCc2ccccc21 | 13.1 µM (active)
NC(=O)c1ccsc1NC(=O)c1coc2ccccc2c1=O | 1.17 µM (active)
Nc1ccc(Nc2nc(-c3cc4ccccc4oc3=O)cs2)cc1 | 2.93 µM (active)
Cn1c(CCCOc2ccc(Cl)cc2Cl)n[nH]c1=S | 13.1 µM (active)

Structure (SMILES) | Potency
c1cnc2c(SCc3ccc(-c4nnco4)cc3)cccc2c1 | 13.1 µM (active)
Cc1ccc(NC(=O)c2cc3ccccc3oc2=N)cc1 | 0.0736 µM (active)
CC(C)(C)c1ccc(SCCc2ccccn2)cc1 | 6.56 µM (active)
COc1cc(NC(=O)c2ccccc2Cl)ccc1NC(=O)c1ccco1 | 2.93 µM (active)
COc1ccc(-c2cc(C)nc3c(-c4ccccc4)cnn23)cc1 | 0.233 µM (active)
N#Cc1ccccc1OCC(=O)Nc1ccc2c(c1)OCCCO2 | 2.61 µM (active)
c1ccc(Nc2nc(-c3cccs3)cs2)nc1 | 0.293 µM (active)
CCOc1ccc(C2=NNC(c3cccs3)=Nc3ccc(OC)cc32)cc1OCC | 18.5 µM (active)
COc1ccc(Cl)cc1-c1nc(-c2ccc(NC(=O)c3cccs3)cc2)no1 | 7.36 µM (active)
COc1cccc(OCc2cc(C(=O)N3CCN(c4ccccc4OC)CC3)no2)c1 | 16.5 µM (active)
CCOC(=O)c1cn2nc(Oc3ccccc3)ccc2n1 | 5.85 µM (active)
CC(=O)c1ccc(OCc2cc(C(=O)N3CCOCC3)no2)cc1 | 18.5 µM (active)
Cc1ccc2nc(-c3ccc(NC(=O)CN4C(=O)c5ccccc5C4=O)cc3)sc2c1 | 1.65 µM (active)
Cc1ccc(NC(=O)NC(=O)N(C2CCCCC2)S(=O)(=O)c2ccccc2)cc1 | 16.5 µM (active)
O/N=C/c1ccc(OCc2ccccc2F)c(Cl)c1 | 0.464 µM (active)
O=C(Nc1ccccc1C(F)(F)F)c1cc2ccccc2o1 | 1.17 µM (active)
COc1ccccc1NC(=O)c1cc2ccccc2o1 | 2.93 µM (active)
C/C(=N\N=C(/N)c1nonc1N)c1ccc2c(c1)OCO2 | 0.521 µM (active)
O=[N+]([O-])c1ccccc1Nc1nc(-c2cccnc2)cs1 | 18.5 µM (active)
O=C(O)c1ccc(N/N=C/c2ccc(-c3ccc(Br)cc3)o2)cc1 | 5.85 µM (active)
